# This is a sample that favours compounds with a hit; in the whole collection about 3.3% have one here.
# Sm TGR block: qHTS Assay for the Inhibitors of Schistosoma Mansoni Peroxiredoxins; Schistosoma mansoni thioredoxin glutathione reductase (TGR), Q962Y6; purified TGR, DTNB reduction, TNB absorbance 405 nm; Potency, µM (highest dose often 114 µM), for inactives: top-dose activity change, negative = inhibition, most hits filed as inhibitors; actives 3% (n = 360,000); AID 485364, 2010; note: nearly all actives have a fitted effect of over 60% in size
#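 TGR 20 nM + NADPH 100 uM (dispensed conc.), cpd preinc 15 min RT; start with NADPH (500 uM addition) then DTNB (15 mM addition). Kinetic TNB absorbance, 405 nm filter. Four-parameter Hill fit across titration.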
# AmpC inh detg: qHTS Inhibitors of AmpC Beta-Lactamase (assay with detergent) | P00811 | AmpC hydrolysis of nitrocefin, absorbance 480 nm, 0.01% Triton | Potency, µM (titrated, usually from 114 µM), for inactives: at the top dose activity change, negative = inhibition, actives largely listed as inhibitors | actives 0.041% (n = 370,000) | AID 485294, 2010;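 note: 0% = no-compound wells and -100% = no-enzyme wells; nearly all actives have a fitted effect of over 25% in size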
# Target sequence (P00811 whole entry, looked up): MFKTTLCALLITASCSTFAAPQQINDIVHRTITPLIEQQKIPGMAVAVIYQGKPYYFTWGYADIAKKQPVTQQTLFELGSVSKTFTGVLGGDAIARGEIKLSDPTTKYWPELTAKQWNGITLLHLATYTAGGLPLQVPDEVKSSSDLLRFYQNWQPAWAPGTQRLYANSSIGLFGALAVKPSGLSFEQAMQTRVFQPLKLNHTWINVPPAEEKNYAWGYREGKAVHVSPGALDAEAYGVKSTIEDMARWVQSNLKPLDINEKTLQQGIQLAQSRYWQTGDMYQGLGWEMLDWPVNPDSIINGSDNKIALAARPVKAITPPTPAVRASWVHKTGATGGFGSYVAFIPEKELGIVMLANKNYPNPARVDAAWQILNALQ
#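 20 mM phosphate pH 7.0 + 0.01% (detergent screen) or 0.0001% Triton X-100; 5.3 nM AmpC reagent; cpd preinc 15 min RT; nitrocefin (800 uM stock) to start; A480 q20 s × 4 min; Activity was normalised to no-enzyme and no-compound control wells.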
# AmpC no deterg: qHTS Inhibitors of AmpC Beta-Lactamase (assay without detergent); Potency, µM (doses to about 57.1 µM), inactives show top-dose activity change, negative = inhibition, hits mostly inhibitors; AID 485341, 2010; AmpC nitrocefin hydrolysis, absorbance 480 nm, 0.0001% Triton; actives 0.52% (n = 330,000);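 note: plate controls were no compound for no effect and no enzyme for full effect; nearly all actives have a fitted effect of over 20% in size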
#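 20 mM phosphate pH 7.0 + 0.01% (detergent screen) or 0.0001% Triton X-100; 5.3 nM AmpC reagent; cpd preinc 15 min RT; nitrocefin (800 uM stock) to start; A480 q20 s × 4 min; Activity was normalised to no-enzyme and no-compound control wells.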
# An asterisk follows results filed as active; ? = inconclusive; nt = no result shown. Calls come from the whole dose curve; as a rule, active = well fitted curve in the direction sought with a large enough effect; inconclusive = small, poorly fitted or top-dose-only effect, or another doubt; inactive = no such curve, though single readings can be large; an effect the other way counts as inactive or inconclusive. Unless noted, % is set by controls: 0 for no effect and ±100 for the full control effect; potency is the fitted concentration of half-maximal effect.
SMILES,Sm TGR block,AmpC inh detg,AmpC no deterg
COC(=O)c1ccc(NC(=O)CSc2nc(C)cc(C)c2C(=O)Nc2ccccc2)cc1,3%,4%,nt
O=C(C1=C[C@@H](c2ccc(Br)cc2)C[C@@H](OCCCCO)O1)N1CCOCC1,?,8%,61%
COc1ccc(CCNS(=O)(=O)c2c(C)nc3sccn3c2=O)cc1OC,0%,-13%,nt
O=C(O)CCCN1C(=O)C(=O)/C(=C(/O)c2ccc(Cl)cc2)C1c1ccccc1 (configuration not stated),-2%,4%,-20%
COc1ccc(C)cc1N(CC(=O)NC1CCCC1)C(=O)Cn1nnc(-c2ccc(C)o2)n1,-29%,?,53%
CS(=O)(=O)c1ncc(Cl)c(C(=O)Nc2ccc(OC(F)F)cc2)n1,7.9µM*,-5%,31%
COc1ccc(C2c3sc(=O)[nH]c3SC3C(=O)N(c4ccccc4)C(=O)C32)cc1 (configuration not stated),1%,?,?
O=C1CSc2ccc(S(=O)(=O)CCC(=O)NC3CCCCC3)cc2N1,22µM*,2%,-19%
COc1cccc(NS(=O)(=O)c2cc3c(cc2C)N(C(C)=O)CCO3)c1,8%,-4%,3%
NCCNc1ccc([N+](=O)[O-])c(Sc2nc3ccccc3[nH]2)c1,1%,-4%,-16%
O=[N+]([O-])c1cnc(Sc2ccncn2)s1,0.32µM*,?,-13%
O=C(O)CCc1ccc(-c2ccc(Br)cc2)n1-c1ccc(O)cc1,28µM*,-5%,-41%
C=CCN(C(=O)CNS(=O)(=O)c1ccccc1)C(C(=O)NCCOC)c1cccnc1 (configuration not stated),-1%,?,-5%
Cc1c(C(=O)Nc2ccc(F)cc2F)nnn1-c1ccccc1Br,-4%,23%,nt
COc1ccc(S(=O)(=O)N2CCCC2CNC(=O)C(=O)NCc2ccccc2Cl)cc1 (configuration not stated),-4%,-18%,28µM*
COc1cccc(-c2nc(CS(=O)(=O)CC(=O)NC3CCCCCC3)c(C)o2)c1,?,?,66%
O=C(N/N=C/c1ccc([N+](=O)[O-])o1)c1ccc(NS(=O)(=O)c2cccs2)cc1,35µM*,-2%,-43%
O=C1c2oc3ccccc3c(=O)c2C(c2cccnc2)N1CCCN1CCOCC1 (configuration not stated),45µM*,-6%,-23%
O=C(NC(=S)Nc1ccc(N2CCOCC2)cc1)c1cncc(Br)c1,13µM*,?,-51%
O=C(N/C(=C/c1cccs1)C(=O)N1CCOCC1)c1ccco1,-5%,1%,-24%
Cc1ccccc1CN(C)C1CCN(C)CC1,3%,-9%,8%
O=C(Nc1cc(-c2ccccc2)nn1C1CCCCC1)c1ccc(Cl)cc1,nt,nt,-22%
CN1C(=O)/C(=C\c2ccc(N3CCCCCC3)cc2)C(=O)NC1=S,?,3%,-28%
O=C(CSc1nc2sc3c(c2c(=O)n1-c1ccccc1)CCCC3)NCc1ccco1,-11%,-11%,-18%
O=C(NC(=S)Nc1ccc(N2CCOCC2)cc1)c1cccc(Cl)c1Cl,-28%,-9%,-15%
SMILES,Sm TGR block,AmpC inh detg,AmpC no deterg
CCCC(=O)Nc1ccc(S(=O)(=O)N2CCCC2)cc1,-7%,-1%,-23%
Cn1cnc([N+](=O)[O-])c1S(=O)(=O)c1cccc(Cl)c1,0.28µM*,?,-31%
CCCOc1ccc(N2C(=O)CC(SCCN)C2=O)cc1 (configuration not stated),35µM*,4%,-2%
O=C(NCC(c1ccco1)N1CCN(c2ccccc2F)CC1)c1ccc2c(c1)OCO2 (configuration not stated),-2%,?,-15%
CCc1cc2c(SCc3nc4sc(C(C)=O)c(C)c4c(=O)[nH]3)ncnc2s1,-16%,-4%,-24%
Cc1onc(-c2ccccc2)c1-c1nnc(COC(=O)c2ccc(O)cc2)o1,?,-1%,-23%
S=C(NCc1ccco1)N/N=C/c1ccccc1Cl,1%,?,-16%
CCOC(=O)c1nc(S(C)(=O)=O)ncc1N1CCOCC1,6%,1%,-14%

# From PubChem
